Source: PubChem BioAssay AID493220 (National Center for Advancing Translational Sciences (NCATS), 2011)
Records with an inconclusive call do not appear. The source made the active and inactive calls. The call rests on the fitted dose curve.

Biological target: Polyunsaturated fatty acid lipoxygenase ALOX15 (Homo sapiens) (UniProt P16050)
Experiment: Inhibitors of 12-hLO (12-human lipoxygenase): 15hLO-1 Cuvette-Based Inhibition Counterscreen Assay for 12hLO Followup Compounds
Conditions: purified 15hLO-1, UV 234 nm product formation
Experimental: Human lipoxygenase 15hLO-1 is a member of the closely related lipoxygenase family of enzymes which catalyze the site-specific oxidation of arachidonic acid to various hormone precursor molecules and as such is a candidate for drug development in a variety of disease areas, such as cancer and inflammation. The enzyme activity of 15hLO-1 was determined by a direct measurement of product formation by monitoring the absorbance at 234 nm in a 2 mL cuvette. IC50 values of inhibitors were obtained by measuring the enzymatic rate at a variety of concentrations (Carroll et al, Segraves et al). A purified preparation of human 15hLO-1 was supplied by Professor Ted Holman, University of California, Santa Cruz. This assay was run against 12hLO followup compounds with the goal of identifying selective 12hLO inhibitors. Assay Provider: Holman, T.R., University of California, Santa Cruz Screening Center PI: Austin, Christopher P. Screening Center: NIH Chemical Genomics Center
For control experiments, 2 mL of substrate buffer (10 uM arachidonic acid / 25 mM HEPES / 0.01% (v/v) Triton X-100, pH 8.0) was aliquoted in a cuvette with a magnetic stir bar. After equilibrium was ensured, an aliquot of inhibitor solvent was added (DMSO), and equilibrium was once again assured. […] 3; No change in absorbance ensured. […] 5; No change in absorbance ensured. […]

Chain of Polyunsaturated fatty acid lipoxygenase ALOX15 (Homo sapiens) (P16050 whole entry, looked up): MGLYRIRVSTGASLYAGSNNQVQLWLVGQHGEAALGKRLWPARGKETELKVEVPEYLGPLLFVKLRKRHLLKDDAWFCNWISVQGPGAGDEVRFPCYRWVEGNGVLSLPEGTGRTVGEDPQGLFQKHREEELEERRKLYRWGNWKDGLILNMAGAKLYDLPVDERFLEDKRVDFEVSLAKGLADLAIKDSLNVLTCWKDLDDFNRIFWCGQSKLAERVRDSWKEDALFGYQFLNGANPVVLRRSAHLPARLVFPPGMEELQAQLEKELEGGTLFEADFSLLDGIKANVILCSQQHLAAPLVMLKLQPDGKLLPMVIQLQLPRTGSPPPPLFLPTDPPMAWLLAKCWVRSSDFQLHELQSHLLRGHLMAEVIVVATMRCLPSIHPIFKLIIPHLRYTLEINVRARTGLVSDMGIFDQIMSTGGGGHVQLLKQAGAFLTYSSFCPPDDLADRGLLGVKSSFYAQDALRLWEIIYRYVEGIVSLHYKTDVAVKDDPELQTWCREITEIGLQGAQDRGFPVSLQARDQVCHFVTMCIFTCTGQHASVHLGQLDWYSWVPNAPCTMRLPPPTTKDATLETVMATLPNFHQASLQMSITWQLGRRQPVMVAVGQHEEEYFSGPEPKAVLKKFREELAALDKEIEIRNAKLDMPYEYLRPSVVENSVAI

For `CC(Oc1ccc(Cl)cc1Cl)C(=O)Nc1ccc(S(=O)(=O)Nc2cnc3ccccc3n2)cc1` (stereo unspecified), the Potency was 30.8 µM (active).
